The target of the first experiment is SPINK6. Description: pooled miR-30 sensor sort-seq; sequence = guide strand. Conditions: shRNA.
TGAATTAAAGGAATCCACCAGC showed a sensor-assay potency score (higher = more potent) of -0.148.

The sequence TTAGGCTAATCTTTCCACCACT came in with a sensor-assay potency score (higher = more potent) of -0.87.

For the sequence TTCCCGAGTGCAGTAGACCTTG, the sensor-assay potency score (higher = more potent) was -0.732.

As for TAATCTTTCCACCACTTTTCAC, the sensor-assay potency score (higher = more potent) is -1.05.

Sequence TATTGCCATATGTCTGGCCATC showed a sensor-assay potency score (higher = more potent) of -1.73.

Sequence TAGACATACATTGAACTCCTCA had a sensor-assay potency score (higher = more potent) of -0.369.

Take TTTATTGCCATATGTCTGGCCA: the sensor-assay potency score (higher = more potent) was -0.38.

Take TGCTTTAGGCTAATCTTTCCAC: the sensor-assay potency score (higher = more potent) was -0.643.

Sequence GAACTCACCACAGTCAACCTGT registered a sensor-assay potency score (higher = more potent) of -0.413.

For TTAGATTCCCGAGTGCAGTAGA, the sensor-assay potency score (higher = more potent) is 0.5.

On to TAAAAAGCAGAAAAGAGCCAGA, for which the sensor-assay potency score (higher = more potent) was -0.281.

ACAGTCAACCTGTCCTCCCTGA gave a sensor-assay potency score (higher = more potent) of -0.55.

The next experiment has as its target SPOCK1. The experiment is described as above. Particulars: shRNA.
In turn, TCCAACTTGTTGAACATCCAGC yielded a sensor-assay potency score (higher = more potent) of -1.54.

On to TTGTCTAGGAAATTGCCGTGGT, for which the sensor-assay potency score (higher = more potent) was determined as 0.282.

As for TTGTCTGTGCAGGCACTCCTTT, the sensor-assay potency score (higher = more potent) is -0.821.

The sequence TATTTGTCCACACACCAGCACT registered a sensor-assay potency score (higher = more potent) of -1.26.

As for TTGCACTTGGATGTGTAGGAGT, the sensor-assay potency score (higher = more potent) is -0.759.

As for ATATTCTAGGTCATCCAGCAGG, the sensor-assay potency score (higher = more potent) was -0.735.

As to TTTGTCATCATCCTCATCCTCA, the sensor-assay potency score (higher = more potent) turned out to be 0.0865.

TAATCATCGTCTCGAAAGCGGT: the sensor-assay potency score (higher = more potent) was -1.33.

The sequence TTCATATTCTAGGTCATCCAGC had a sensor-assay potency score (higher = more potent) of -0.469.
Note: reference of the scale not given here.
